Data as given in PubChem BioAssay AID652104 (National Center for Advancing Translational Sciences (NCATS), 2013).
The whole screen tested about 410,000 compounds, of which about 7,200 (1.8%) were called active. Inconclusive results (about 7%) are left out. The call rests on the fitted dose curve; in most records, active means well fitted activation curve with a large enough effect; inconclusive means small, poorly fitted or top-dose-only effect, or another doubt; inactive means no such curve, though single readings can be large or run the other way. What follows is part of a selection rich in actives, with near analogues and random picks from the rest. Where a call stands in place of a potency, no number is given.

Assay: qHTS of TDP-43 Inhibitors; further: nearly all actives have a fitted effect of over 50% in size
Conditions: TDP-43 expressing yeast growth rescue, BacTiter-Glo, 24 h; series mostly up to 46.1 µM
How it was run: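 Cell-based yeast growth screen: TDP-43 expression induced in galactose, inoculum OD600=0.02 after raffinose pregrowth to mid-log. Read-out BacTiter-Glo luminescence at 24 hr, 30 deg C; inhibition of toxicity seen as signal increase.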
Potency means the concentration at half of the fitted maximal effect.

Structure (SMILES) | Potency | growth rescue (activation)
COc1cccc(C2=CC(=O)C[C@H](c3ccc(OC)c(OC)c3)C2)c1 | 15.8 µM (active) | 
CCc1cc2c(cc3c(=O)n(CC(=O)N4CCN(c5cc(Cl)ccc5C)CC4)ncn32)s1 | inactive | 
Cc1cccc(Nc2nc(-c3ccccc3)cs2)n1 | 14.1 µM (active) | 
Cc1ccc(CNC(=O)c2c(O)nc3c(C)cccn3c2=O)cc1 | inactive | 
Fc1ccc(-c2nc(Nc3cccc(Cl)c3)nc3c2COc2ccccc2-3)cc1 | inactive | 
Cc1ccc(C(=O)Nc2ccccc2F)cc1S(=O)(=O)N1CCOCC1 | inactive | 
O=C(NC1Cc2ccccc2C1)c1cc(COc2cccc(C(F)(F)F)c2)on1 | inactive | 
CCc1cc2c(cc3c(=O)n(CC(=O)NCc4cccc(Cl)c4)nc(CC)n32)s1 | inactive | 
COc1cccc(NC(=O)c2csnn2)c1 | inactive | 
Cc1nn(-c2ccccc2)c2sc(C(=O)N(Cc3ccco3)C(C)C(=O)NC(C)(C)C)cc12 (centres undefined) | inactive | 
COCCCNC(=O)c1ccc2c(c1)ncn2-c1ccccc1OC | inactive | 
O=C(N/N=C\C1CC=CCC1)c1ccc(Br)o1 (centres undefined) | inactive | 
CCc1ccc(NC(=O)C2CCCN2S(=O)(=O)c2ccc3nc(-c4ccccc4)[nH]c3c2)cc1 (centres undefined) | inactive | 
Cc1cc(C)c2oc(C(=O)Nc3ccc(S(=O)(=O)N4CCCCCC4)cc3)cc(=O)c2c1 | inactive | 
CC1(C)Cc2ccccc2/C(=C/C(=O)c2ccccc2)N1 | 12.6 µM (active) | 
Cc1ccc(-c2nn3c(=O)cc(CN4CCN(S(=O)(=O)c5ccc(Cl)cc5)CC4)nc3s2)cc1 | inactive | 
CCOC(=O)c1ccc(NC(=O)c2csc3c2CCCCC3)cc1 | 20 µM (active) | 
Cc1nc(SCC(=O)Nc2ccc(C(=O)O)cc2)n[nH]1 | inactive | 
Cc1ccc(-c2ccc(CCC(=O)O)n2-c2ccc(C(N)=O)cc2)cc1 | inactive | 
Cc1ccc(-c2c3c(=O)n(C)c(=O)n(C)c3cn2-n2cnnc2)cc1 | inactive | 
CCCC[C@H]1COCCS(=O)(=O)N1Cc1cccc(Cl)c1 | 12.6 µM (active) | 
Cc1ccc(OCC(=O)Nc2ccc3oc(=O)ccc3c2)cc1C | inactive | 
Cc1c(C(=O)N2CCCC2)oc2c1-c1nn(CC(=O)NCc3ccc(OC(C)C)cc3)cc1CC2 | 20 µM (active) | 
COc1cc(CN(CC2CCCO2)C(=O)c2ccccc2F)cc(OC)c1OC (centres undefined) | inactive | 

Structure (SMILES) | Potency | growth rescue (activation)
Cc1cc(OC(=O)c2ccc(OC(C)C)cc2)c([N+](=O)[O-])c(=O)[nH]1 | 22.4 µM (active) | 
O=C(NCC1CCCO1)c1cc2c([nH]c3ccccc32)c(-c2ccc(F)cc2)n1 (centres undefined) | inactive | 
COc1ccc([N+](=O)[O-])cc1NCC(=O)c1ccc(C)cc1 | inactive | 
CCOc1ccc(OCC)c(NC(=O)c2c(C)nn(-c3ccccc3)c2-n2cccc2)c1 | inactive | 
Cc1n[nH]c(C)c1S(=O)(=O)N1CCCC(C(=O)NCC2COc3ccccc3O2)C1 (centres undefined) | inactive | 
Cc1ccc2nc(N3CCN(c4cccc(Cl)c4)CC3)c3nnnn3c2c1 | inactive | 
CC(C)c1ccc(C2CC(=O)N3CN(C4CCCCC4)CSC3=C2C#N)cc1 (centres undefined) | inactive | 
CCC1=Nc2cc(C(=O)NCCCOC(C)C)ccc2Sc2ccc(C)cc21 | inactive | 
CCn1c2ccccc2c2cc(CN3CCN(Cc4cccc(Cl)c4)CC3)ccc21 | inactive | 
CCOc1ccc(OCC)c(NS(=O)(=O)c2ccc3[nH]c(=O)ccc3c2)c1 | inactive | 
COc1ccccc1N1CCN(S(=O)(=O)CCNC(=O)COc2ccc(F)cc2)CC1 | inactive | 
CCOC(=O)c1cc2c(ccn2C)n1CC(=O)N1CCC(C)CC1 | 35.5 µM (active) | 
CCCCN(C)c1nnc(NC(=O)Nc2ccc(Br)c(C)c2)s1 |  | 22.1% [at 9.22 µM] (inactive)
COc1ccccc1N1CCN(C(CNC(=O)C(=O)NCc2ccc(C)cc2)c2cccnc2)CC1 (centres undefined) | inactive | 
COc1ccc(OCCCn2c(C)nc3cc(C)c(C)cc32)cc1 | inactive | 
Cc1c(NC(=O)CCC2CCCCC2)cc(C(=O)N2CCOCC2)cc1[N+](=O)[O-] | inactive | 
COc1ccccc1N1CCN(c2ncnc3onc(-c4cccc(Cl)c4)c23)CC1 | inactive | 
Cc1ccc(C(=O)OCc2nc(N)nc(Nc3ccccc3C)n2)cc1 | 12.6 µM (active) | 
O=C(/C=C/c1ccc(Cl)c([N+](=O)[O-])c1)c1cccnc1 | 3.16 µM (active) | 
COc1ccc(CNC(=O)CSc2nc3ccccc3nc2Cc2ccccc2)cc1 | inactive | 
Cc1ccc(-c2nn(CCC(=O)Nc3ccc(Cl)c(Cl)c3)c(=O)c3ccccc23)cc1 | inactive | 
CCOC(=O)C1CCCN(C(=O)c2ccc3c(c2)sc2nc(-c4ccc(CC)cc4)cn23)C1 (centres undefined) | inactive | 
OCc1cnc(SCc2ccc(F)cc2)n1Cc1ccc(F)cc1 | inactive | 
Cc1nc2ccc(NC(=O)N3CCC(c4ccccc4)C3)cc2nc1C (centres undefined) | inactive | 

Structure (SMILES) | Potency | growth rescue (activation)
CC(C)Oc1ccc(CNC(=O)C2CCN(c3nc4ccccc4n(C)c3=O)CC2)cc1 | inactive | 
Cc1ccc(Cl)cc1N(C)C(=O)C1CCCN(c2ncnc3onc(-c4ccc(F)cc4)c23)C1 (centres undefined) | 35.5 µM (active) | 
COC(=O)c1scc(-c2ccc(C)cc2)c1S(=O)(=O)Nc1cc(Cl)c(OC)cc1OC | inactive | 
COC(=O)c1cnn(-c2ccc(C(=O)Nc3ccc(OC(F)(F)F)cc3)cc2)c1N |  | 12.1% [at 9.22 µM] (inactive)
CCOC(=O)C1CCN(CCC(=O)Nc2cccc(C)c2)CC1 | inactive | 
Cc1ccc(C(C)C)c(OCCSc2nc3ccccc3n2CC(=O)O)c1 | inactive | 
C=CCn1c(-c2ccc3[nH]c(C)c(C)c3c2)n[nH]c1=S | inactive | 
CC(=O)Nc1cc(C(=O)NCc2ccc(F)cc2)ccc1Sc1ccc(F)cc1 | 31.6 µM (active) | 
CCC(c1nnnn1-c1ccc2c(c1)OCCO2)N1CCN(c2ccc(C(F)(F)F)cn2)CC1 (centres undefined) | 22.4 µM (active) | 
NS(=O)(=O)c1ccc(NC(=O)C(=O)Nc2ccc3nc4n(c(=O)c3c2)CCCCC4)cc1 | inactive | 
C=CCNc1nc(C)nc(OC)n1 | inactive | 
Cc1ccc(Sc2ccc(NC(=O)c3ccc(F)cc3)cc2C#N)cc1 | inactive | 
COc1ccc(C(C(=O)NCc2ccccc2)n2c(=O)c(-c3ccccc3)nc3ccccc32)cc1 (centres undefined) | inactive | 
CCOC1CCCCC1NS(=O)(=O)c1ccc(Cl)cc1 (centres undefined) | inactive | 
O=C(CNC(=O)OCc1ccccc1)Oc1cc2oc(=O)cc(-c3ccccc3)c2cc1Cl | 7.08 µM (active) | 
CC(C)NS(=O)(=O)c1ccc(NC(=O)C2CCCCC2)cc1 | inactive | 
Nc1[nH]c(C(=O)c2ccccc2)c(-c2ccncc2)c1C(=O)NCc1cccc2ccccc12 | inactive | 
COc1ccc(C2=NN(C(=O)CSc3nc(=O)n4ccc(C)cc4n3)C(c3ccc(C)cc3)C2)cc1 (centres undefined) | inactive | 
CCn1cc(C(=O)NCc2ccc(C)cc2)c(=O)c2cc(S(=O)(=O)N3CCc4ccccc4C3)ccc21 | inactive | 
Nc1c(Cl)cc(-c2csc(N3CCCC3c3nc4cc(Cl)c(Cl)cc4n3CCOCCO)n2)cc1Cl (centres undefined) | inactive | 
O=C(Nc1ccc(Br)cc1)c1cc2nc(-c3ccccc3)cc(-c3ccccc3)n2n1 | inactive | 
Oc1ccc(-c2nncn2-c2ccccc2)cc1 | inactive | 
Cc1ccc(-c2nn3c(=O)cc(CN4CCN(C(=O)Nc5cccc(C(F)(F)F)c5)CC4)nc3s2)cc1 | inactive | 
COc1ccc(OC)c(CNC(=O)Cn2nc(C)c3c(C)n(-c4ccccc4)nc3c2=O)c1 | inactive | 

Structure (SMILES) | Potency | growth rescue (activation)
NS(=O)(=O)c1ccc(NC(=O)COc2ccc(S(=O)(=O)NC3CCCCC3)cc2)cc1 | inactive | 
COc1ccc(Cc2nnc(SCC(=O)c3cccc([N+](=O)[O-])c3)n2C)cc1 | inactive | 
CCN1CCN(C(=O)CN(C)S(=O)(=O)c2ccc3ccccc3c2)CC1 | inactive | 
COc1cccc(CN2CCc3nc(SCC(=O)Nc4ccccc4)[nH]c(=O)c3C2)c1 | inactive | 
CC1CC2=C(CC1/C=N/NC(N)=S)C(C)(C)CCC2 (centres undefined) | 22.4 µM (active) | 
CCC(C(=O)Nc1cccc(-c2nc3cccnc3s2)c1C)c1ccccc1 (centres undefined) | inactive | 
COc1ccc(Cn2c(C(=O)O)c(CNCc3cccc(OC)c3)c3ccc(C)cc32)cc1 | inactive | 
CCCC(=O)Nc1ccccc1N1CCN(C(=O)c2ccccc2)CC1 | inactive | 
CCOc1ccccc1NC(=O)CN1CCN(S(=O)(=O)c2ccc(Br)cc2)CC1 |  | 0% [at 9.22 µM] (inactive)
Oc1ccc(-n2nnnc2SCc2c(F)cccc2Cl)cc1 | 15.8 µM (active) | 
O=C(c1ccc2c(c1)N(Cc1ccccc1F)C(=O)c1ccccc1S2(=O)=O)N1CCOCC1 | inactive | 
CC(=O)OC1=C(C(C)=O)N(Cc2ccccc2)S(=O)(=O)c2ccccc21 | 35.5 µM (active) | 
COCCCNC(=S)N1CCCC(c2nc3cc(C)c(C)cc3[nH]2)C1 (centres undefined) |  | -14.1% [at 0.397 µM] (inactive)
COc1ccc(OCC(=O)Nc2cc(C)c(Cl)cc2OC)c([N+](=O)[O-])c1 | inactive | 
CCOc1ccc(Nc2c(S(=O)(=O)c3ccccc3)cnc3ccccc23)cc1 | inactive | 
O=C(NCC(c1ccc(Cl)cc1)N1CCOCC1)c1ccccc1F (centres undefined) | inactive | 
Fc1ccc(-c2nn(-c3ccccc3Cl)c3c2cnc2ccccc23)cc1 | inactive | 
Cc1cc(=O)n(CC(=O)Nc2cccc([N+](=O)[O-])c2)c(-n2nc(C)cc2C)n1 | inactive | 
Cc1ccc(C(=O)Nc2nnc(C3=COCCO3)o2)cc1C | inactive | 
COc1ccc2c(c1)C=C(C(=O)NCc1cc(Br)ccc1OC)CO2 |  | 5.98% [at 9.22 µM] (inactive)
O=C(NCc1nnnn1-c1ccc(Cl)cc1)c1ccc2c(c1)OCO2 | inactive | 
CCOC(=O)Cc1csc(SCC(=O)NC(C)C23CC4CC(CC(C4)C2)C3)n1 (centres undefined) | 22.4 µM (active) | 
